According to the supplement of paper PMC8728848:
This excerpt belongs to a sample that is enriched for the strongest signals.

Key:
Assay in all cases: glycan array binding signal (z-score within array); higher = stronger binding
Conditions in all cases: glycan notation: IUPAC condensed, linker removed
[1] = molecular target: Fuc(a1-2)Gal(b1-3)GalNAc(a1-3)[Fuc(a1-2)]Gal(b1-4)GlcNAc
Procedure, shortened: (§1)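 The binding signal is a Z-score computed within each array and averaged over linkers. Arrays of the same protein sequence at different concentrations or buffers were also averaged together. Data originate from 3228 arrays in the Consortium for Functional Glycomics database, kept only where the protein sequence was available.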

[2] = molecular target: Fuc(a1-2)Gal(b1-4)GlcNAc(b1-2)Man(a1-3)[Fuc(a1-2)Gal(b1-4)GlcNAc(b1-2)Man(a1-6)]Man(b1-4)GlcNAc(b1-4)[Fuc(a1-6)]GlcNAc
Procedure, shortened: as §1

[3] = molecular target: Fuc(a1-2)Gal(b1-4)[Fuc(a1-3)]GlcNAc(b1-2)Man(a1-3)[Fuc(a1-2)Gal(b1-4)[Fuc(a1-3)]GlcNAc(b1-2)Man(a1-6)]Man(b1-4)GlcNAc(b1-4)[Fuc(a1-6)]GlcNAc
Procedure, shortened: as §1

[4] = molecular target: Fuc(a1-2)Gal(b1-4)[Fuc(a1-3)]GlcNAc(b1-3)Gal(b1-4)[Fuc(a1-3)]GlcNAc
Procedure, shortened: as §1

[5] = molecular target: Fuc(a1-2)Gal(b1-4)[Fuc(a1-3)]GlcNAc(b1-3)Gal(b1-4)[Fuc(a1-3)]GlcNAc(b1-3)Gal(b1-4)[Fuc(a1-3)]GlcNAc
Procedure, shortened: as §1

[6] = molecular target: Fuc(a1-2)Gal(b1-4)[Fuc(a1-3)]GlcNAc(b1-3)[Neu5Ac(a2-6)Gal(b1-4)GlcNAc(b1-6)]Gal(b1-4)Glc
Procedure, shortened: as §1

[7] = molecular target: Fuc(a1-2)[Gal(a1-3)]Gal
Procedure, shortened: as §1

[8] = molecular target: Fuc(a1-2)[Gal(a1-3)]Gal(b1-3)GlcNAc
Procedure, shortened: as §1

[9] = molecular target: Fuc(a1-2)[Gal(a1-3)]Gal(b1-3)GlcNAc(b1-3)GalNAc
Procedure, shortened: as §1

[10] = molecular target: Fuc(a1-2)[Gal(a1-3)]Gal(b1-4)[Fuc(a1-3)]GlcNAc(b1-3)GalNAc
Procedure, shortened: as §1

[11] = molecular target: Fuc(a1-2)[GalNAc(a1-3)]Gal(b1-3)GalNAc(a1-3)[Fuc(a1-2)]Gal(b1-4)GlcNAc
Procedure, shortened: as §1

[12] = molecular target: Fuc(a1-2)[GalNAc(a1-3)]Gal(b1-3)GlcNAc
Procedure, shortened: as §1

[13] = molecular target: Fuc(a1-2)[GalNAc(a1-3)]Gal(b1-4)GlcNAc(b1-3)Gal(b1-4)GlcNAc(b1-3)Gal(b1-4)GlcNAc
Procedure, shortened: as §1

[14] = molecular target: Fuc(a1-2)[GalNAc(a1-3)]Gal(b1-4)GlcNAc(b1-3)[Fuc(a1-2)[GalNAc(a1-3)]Gal(b1-4)GlcNAc(b1-6)]GalNAc
Procedure, shortened: as §1

[15] = molecular target: Fuc(a1-3)[Gal(b1-4)]GlcNAc(b1-3)Gal(b1-3)[Fuc(a1-4)]GlcNAc
Procedure, shortened: as §1

[16] = molecular target: Fuc(a1-3)[Gal(b1-4)]GlcNAc(b1-3)Gal(b1-4)[Fuc(a1-3)]GlcNAc
Procedure, shortened: as §1

[17] = molecular target: Fuc(a1-3)[Gal(b1-4)]GlcNAc(b1-3)Gal(b1-4)[Fuc(a1-3)]GlcNAc(b1-3)Gal(b1-4)[Fuc(a1-3)]GlcNAc
Procedure, shortened: as §1

[18] = molecular target: Fuc(a1-3)[Gal3S(b1-4)]GlcNAc6S
Procedure, shortened: as §1

[19] = molecular target: Fuc(a1-3)[GalNAc(b1-4)]GlcNAc6S
Procedure, shortened: as §1

[20] = molecular target: Gal(a1-3)Gal(b1-4)Glc
Procedure, shortened: as §1

[21] = molecular target: Gal(a1-3)Gal(b1-4)[Fuc(a1-3)]GlcNAc(b1-2)Man(a1-3)[Gal(a1-3)Gal(b1-4)[Fuc(a1-3)]GlcNAc(b1-2)Man(a1-6)]Man(b1-4)GlcNAc(b1-4)GlcNAc
Procedure, shortened: as §1

[22] = molecular target: Gal(a1-4)Gal(b1-3)GlcNAc(b1-2)Man(a1-3)[Gal(a1-4)Gal(b1-3)GlcNAc(b1-2)Man(a1-6)]Man(b1-4)GlcNAc(b1-4)GlcNAc
Procedure, shortened: as §1

[23] = molecular target: Gal(b1-3)GlcNAc(b1-3)Gal(b1-3)GlcNAc
Procedure, shortened: as §1

[24] = molecular target: Gal(b1-3)[Fuc(a1-4)]GlcNAc(b1-3)Gal(b1-3)[Fuc(a1-4)]GlcNAc
Procedure, shortened: as §1

[25] = molecular target: Gal(b1-4)GlcNAc(b1-2)[Gal(b1-4)GlcNAc(b1-6)]Man(a1-6)[GlcNAc(b1-4)][Gal(b1-4)GlcNAc(b1-2)Man(a1-3)]Man(b1-4)GlcNAc(b1-4)GlcNAc
Procedure, shortened: as §1

[26] = molecular target: Gal(b1-4)GlcNAc(b1-3)Gal(b1-4)GlcNAc(b1-2)[Gal(b1-4)GlcNAc(b1-3)Gal(b1-4)GlcNAc(b1-6)]Man(a1-6)[Gal(b1-4)GlcNAc(b1-3)Gal(b1-4)GlcNAc(b1-2)Man(a1-3)]Man(b1-4)GlcNAc(b1-4)GlcNAc
Procedure, shortened: as §1

[27] = molecular target: Gal(b1-4)GlcNAc(b1-3)Gal(b1-4)GlcNAc(b1-3)Gal(b1-4)GlcNAc(b1-2)Man(a1-3)[Gal(b1-4)GlcNAc(b1-3)Gal(b1-4)GlcNAc(b1-3)Gal(b1-4)GlcNAc(b1-2)Man(a1-6)]Man(b1-4)GlcNAc(b1-4)[Fuc(a1-6)]GlcNAc
Procedure, shortened: as §1

[28] = molecular target: Gal(b1-4)GlcNAc(b1-3)Gal(b1-4)GlcNAc(b1-3)[Gal(b1-4)GlcNAc(b1-3)Gal(b1-4)GlcNAc(b1-6)]GalNAc
Procedure, shortened: as §1

[29] = molecular target: Gal(b1-4)GlcNAc(b1-3)Gal(b1-4)GlcNAc(b1-6)[Gal(b1-3)]GalNAc
Procedure, shortened: as §1

[30] = molecular target: Gal3S(b1-3)GlcNAc
Procedure, shortened: as §1

[31] = molecular target: Gal3S4S(b1-4)GlcNAc
Procedure, shortened: as §1

[32] = molecular target: GalNAc3S(b1-4)GlcNAc3S
Procedure, shortened: as §1

[33] = molecular target: GlcNAc(b1-2)[GlcNAc(b1-4)]Man(a1-3)[GlcNAc(b1-4)][GlcNAc(b1-2)[GlcNAc(b1-6)]Man(a1-6)]Man(b1-4)GlcNAc(b1-4)[Fuc(a1-6)]GlcNAc
Procedure, shortened: as §1

[34] = molecular target: GlcNAc(b1-3)Fuc
Procedure, shortened: as §1

[35] = molecular target: GlcNAc(b1-3)Gal(b1-4)GlcNAc
Procedure, shortened: as §1

[36] = molecular target: GlcNAc(b1-4)GlcNAc
Procedure, shortened: as §1

[37] = molecular target: Kdn(a2-3)Gal(b1-4)[Fuc(a1-3)]GlcNAc
Procedure, shortened: as §1

[38] = molecular target: Man(a1-2)Man(a1-2)Man(a1-6)[Man(a1-3)]Man
Procedure, shortened: as §1

[39] = molecular target: Man(a1-2)Man(a1-3)[Man(a1-2)Man(a1-6)]Man(a1-6)[Man(a1-2)Man(a1-2)Man(a1-3)]Man
Procedure, shortened: as §1

[40] = molecular target: MurNAc(b1-4)GlcNAc
Procedure, shortened: as §1

[41] = molecular target: Neu5Ac(a2-3)Gal(b1-3)GlcNAc(b1-2)Man(a1-3)[Neu5Ac(a2-3)Gal(b1-3)GlcNAc(b1-2)Man(a1-6)]Man(b1-4)GlcNAc(b1-4)GlcNAc
Procedure, shortened: as §1

[42] = molecular target: Neu5Ac(a2-3)Gal(b1-3)GlcNAc(b1-3)GalNAc
Procedure, shortened: as §1

[43] = molecular target: Neu5Ac(a2-3)Gal(b1-3)GlcNAc(b1-4)Gal(b1-4)Glc
Procedure, shortened: as §1

[44] = molecular target: Neu5Ac(a2-3)Gal(b1-3)[Fuc(a1-4)]GlcNAc(b1-3)Gal(b1-3)[Fuc(a1-4)]GlcNAc
Procedure, shortened: as §1

[45] = molecular target: Neu5Ac(a2-3)Gal(b1-4)GlcNAc(b1-3)Gal
Procedure, shortened: as §1

[46] = molecular target: Neu5Ac(a2-3)Gal(b1-4)GlcNAc(b1-6)[Gal(b1-3)]GalNAc
Procedure, shortened: as §1

[47] = molecular target: Neu5Ac(a2-3)Gal(b1-4)[Fuc(a1-3)]GlcNAc(b1-6)[Gal(b1-3)]GalNAc
Procedure, shortened: as §1

[48] = molecular target: Neu5Ac(a2-3)[GalNAc(b1-4)]Gal(b1-4)GlcNAc(b1-3)GalNAc
Procedure, shortened: as §1

[49] = molecular target: Neu5Ac(a2-6)Gal(b1-4)GlcNAc(b1-2)Man(a1-3)[Neu5Ac(a2-3)Gal(b1-4)GlcNAc(b1-2)Man(a1-6)]Man(b1-4)GlcNAc(b1-4)GlcNAc
Procedure, shortened: as §1

[50] = molecular target: Neu5Ac(a2-6)Gal(b1-4)GlcNAc(b1-2)[Neu5Ac(a2-6)Gal(b1-4)GlcNAc(b1-4)]Man(a1-3)[GlcNAc(b1-4)][Neu5Ac(a2-6)Gal(b1-4)GlcNAc(b1-4)Man(a1-6)]Man(b1-4)GlcNAc(b1-4)GlcNAc
Procedure, shortened: as §1

[51] = molecular target: Neu5Ac(a2-6)Gal(b1-4)GlcNAc(b1-2)[Neu5Ac(a2-6)Gal(b1-4)GlcNAc(b1-6)]Man(a1-6)[Neu5Ac(a2-6)Gal(b1-4)GlcNAc(b1-2)Man(a1-3)][GlcNAc(b1-4)]Man(b1-4)GlcNAc(b1-4)GlcNAc
Procedure, shortened: as §1

[52] = molecular target: Neu5Ac(a2-8)Neu5Ac(a2-3)Gal(b1-4)Glc
Procedure, shortened: as §1

[53] = molecular target: Neu5Ac(a2-8)Neu5Ac(a2-8)Neu5Ac(a2-8)Neu5Ac(a2-3)[GalNAc(b1-4)]Gal(b1-4)Glc
Procedure, shortened: as §1

[54] = molecular target: Neu5Ac9Ac(a2-3)Gal(b1-4)GlcNAc
Procedure, shortened: as §1

B1: DC-Sign (Homo sapiens), Q9NNX6 (protein)
chain: MSDSKEPRLQQLGLLEEEQLRGLGFRQTRGYKSLAGCLGHGPLVLQLLSFTLLAGLLVQVSKVPSSISQEQSRQDAIYQNLTQLKAAVGELSEKSKLQEIYQELTQLKAAVGELPEKSKLQEIYQELTRLKAAVGELPEKSKLQEIYQELTWLKAAVGELPEKSKMQEIYQELTRLKAAVGELPEKSKQQEIYQELTRLKAAVGELPEKSKQQEIYQELTRLKAAVGELPEKSKQQEIYQELTQLKAAVERLCHPCPWEWTFFQGNCYFMSNSQRNWHDSITACKEVGAQLVVIKSAEEQNFLQLQSSRSNRFTWMGLSDLNQEGTWQWVDGSPLLPSFKQYWNRGEPNNVGEEDCAEFSGNGWNDDKCNLAKFWICKKSAASCSRDEEQFLSPAPATPNPPPA
[1]
  glycan array binding signal (z-score): -0.14
[2]
  glycan array binding signal (z-score): -0.182
[3]
  glycan array binding signal (z-score): 9.49
[4]
  glycan array binding signal (z-score): 12.6
[5]
  glycan array binding signal (z-score): 6.53
[6]
  glycan array binding signal (z-score): -0.045
[7]
  glycan array binding signal (z-score): 0.684
[8]
  glycan array binding signal (z-score): -0.126
[9]
  glycan array binding signal (z-score): -0.189
[10]
  glycan array binding signal (z-score): -0.164
[11]
  glycan array binding signal (z-score): -0.193
[12]
  glycan array binding signal (z-score): -0.122
[13]
  glycan array binding signal (z-score): -0.15
[14]
  glycan array binding signal (z-score): -0.189
[15]
  glycan array binding signal (z-score): 5.28
[16]
  glycan array binding signal (z-score): 2.48
[17]
  glycan array binding signal (z-score): 8.36
[18]
  glycan array binding signal (z-score): -0.13
[19]
  glycan array binding signal (z-score): 1.43
[20]
  glycan array binding signal (z-score): -0.198
[21]
  glycan array binding signal (z-score): -0.165
[22]
  glycan array binding signal (z-score): -0.131
[23]
  glycan array binding signal (z-score): -0.156
[24]
  glycan array binding signal (z-score): 2.51
[25]
  glycan array binding signal (z-score): -0.187
[26]
  glycan array binding signal (z-score): 0.026
[27]
  glycan array binding signal (z-score): -0.137
[28]
  glycan array binding signal (z-score): -0.146
[29]
  glycan array binding signal (z-score): -0.097
[30]
  glycan array binding signal (z-score): -0.136
[31]
  glycan array binding signal (z-score): -0.195
[32]
  glycan array binding signal (z-score): -0.101
[33]
  glycan array binding signal (z-score): -0.179
[34]
  glycan array binding signal (z-score): -0.17
[35]
  glycan array binding signal (z-score): -0.089
[36]
  glycan array binding signal (z-score): -0.109
[37]
  glycan array binding signal (z-score): -0.1
[38]
  glycan array binding signal (z-score): 4.51
[39]
  glycan array binding signal (z-score): 8.32
[40]
  glycan array binding signal (z-score): 0.01
[41]
  glycan array binding signal (z-score): -0.202
[42]
  glycan array binding signal (z-score): -0.142
[43]
  glycan array binding signal (z-score): -0.183
[44]
  glycan array binding signal (z-score): 1.83
[45]
  glycan array binding signal (z-score): -0.186
[46]
  glycan array binding signal (z-score): -0.171
[47]
  glycan array binding signal (z-score): -0.164
[48]
  glycan array binding signal (z-score): -0.171
[49]
  glycan array binding signal (z-score): -0.097
[50]
  glycan array binding signal (z-score): -0.183
[51]
  glycan array binding signal (z-score): -0.167
[52]
  glycan array binding signal (z-score): -0.177
[53]
  glycan array binding signal (z-score): -0.19
[54]
  glycan array binding signal (z-score): -0.175
